Source: paper PMC5540273 (PLoS ONE, 2017)

These compounds were tested on NEK2. Details: concentration: 1 μM, replicates: in singlicate; n = 1.
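Note: KINOMEscan kinase panel screen.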

Q: Which “%Inh” value does the source give for `CCCCc1nn2ncccc2c1-c1ccnc(Nc2ccc(N3CCN(C)CC3)cc2)n1` [GW684941] here?
A: The value was 53%.

Q: How did the “%Inh” value turn out when `Cc1ccc(S(=O)(=O)Nc2ccc(Nc3nccc(Nc4cccc5[nH]ncc45)n3)cc2)cc1` [GSK581271] was run?
A: The value was 4%.

Q: With `CN(C)Cc1ccc(-c2ccc3c(Nc4ccc(Oc5ccccn5)cc4)ccnc3c2)o1` [GW567148] as the compound, how does the “%Inh” value read?
A: Its value is 0%.

Q: With `Cc1cccc(Nc2nc(N[C@H]3CCNC3)ncc2C(N)=O)c1.Cl` [GSK2197149] as the compound, how does the “%Inh” value read?
A: Its value is 0%.

Q: How did the “%Inh” value turn out when `Cc1ccc(C(=O)N2CC[C@@H](O)C2)cc1-n1c(C)cc(OCc2ccc(F)cc2F)c(Br)c1=O` was run?
A: The value was 0%.

Q: For `O=C(O)C(F)(F)F.O=C(O)C(F)(F)F.O=c1[nH]ccc2nc(N[C@@H]3CCCNC3)nc(Nc3ccc(S(=O)(=O)N4CCOCC4)cc3)c12` [GSK2177277], which “%Inh” value is on record?
A: Its value is 80%.

Q: For `Cc1ccc(C)c(NC(=O)NC2CCN(c3ccnc(Nc4ccc(F)cc4)n3)C2)c1` (centres unmarked) [GSK1379720], which “%Inh” value is on record?
A: The value was 0%.

Q: For `Cc1cccc(NC(=O)Nc2ccc(Oc3ncnc4ccn(C)c34)cc2)c1`, which “%Inh” value is on record?
A: Its value is 0%.

Q: How did the “%Inh” value turn out when `COc1ccc(-c2coc3ccc(-c4nnc(SCc5ccc(OC)c(C(F)(F)F)c5)o4)cc23)cc1` was run?
A: Its value is 8%.

Q: Which “%Inh” value does the source give for `CC(C)c1nc(-c2cccc(NS(=O)(=O)c3c(F)cccc3F)c2F)c(-c2ccnc(Nc3ccc(N4CCOCC4)nc3)n2)s1` [GSK2008607] here?
A: The value was 99.1%.

Q: With `O=C(Nc1cccc(-c2nn3ncccc3c2-c2ccnc(Nc3ccccc3)n2)c1)c1c(F)cccc1F` [GSK198271] as the compound, how does the “%Inh” value read?
A: Its value is 21%.
